Measured values as given in ChEMBL document CHEMBL4513146, “CO-ADD screening of Karazin Kharkiv National University (Ukraine) compounds”.
Results with a measured potency or affinity are listed apart.

Assays:
[1] = tested on: Staphylococcus aureus; settings: Concentration 32 ug.mL-1;; ASSAY_TEST Inhibition of Bacterial Growth; detection method Absorption (OD600); MEDIA CAMHB; plate type 384well; NBS; CORNING #3640; time 18 hr
[2] = tested on: Escherichia coli; settings: Concentration 32 ug.mL-1;; ASSAY_TEST Inhibition of Bacterial Growth; detection method Absorption (OD600); MEDIA CAMHB; plate type 384well; NBS; CORNING #3640; time 18 hr

SMILES | Inhibition [1] [%] | Inhibition [2] [%]
O=C(CSc1nnc2c(=O)n(-c3ccccc3)ccn12)Nc1ccc(Br)cc1 | 5.51 | -4.01
COc1ccc(Cl)cc1NC(=O)Cn1nc2c3cc(-c4ccc(C)c(C)c4)nn3ccn2c1=O | -18.41 | -23.9
Cc1c(Cl)cccc1NC(=O)Cn1nc2c3c4c(sc3ncn2c1=O)CCCCC4 | 3.69 | -0.38
CCCCc1ccc(NC(=O)CSc2nc3ccccc3n3c(C(C)C)nnc23)cc1 | -8.95 | -2.74
Cc1ccc(Oc2nccn3c(=O)n(CC(=O)Nc4ccc(Br)cc4)nc23)cc1 | 6.95 | -5.29
O=c1c2nn(Cc3c(F)cccc3Cl)c(=O)n2ccn1-c1ccccc1 | -4.83 | 2.37
Cc1ccc(NC(=O)Cn2nc3c(Oc4ccccc4)nccn3c2=O)c(Br)c1 | 1.04 | -7.68
CC(=O)c1ccc(NC(=O)Cn2c(=O)c3nnc(C(C)C)n3c3ccccc32)cc1 | 5.44 | -3.86
COc1cccc(Oc2nccn3c(=O)n(CC(=O)Nc4ccc5c(c4)OCCO5)nc23)c1 | 9.52 | -8.9
CCCn1c(=O)c2ccc(C(=O)NC3CCCCC3)cc2n2c(=O)n(CC#N)nc12 | 0.58 | 2.29
COc1ccccc1-n1ccn2c(SCc3ccccc3Cl)nnc2c1=O | 15.04 | -4.4
O=C(CSc1nc2ccccc2n2c(-c3ccccc3)nnc12)Nc1ccc(Br)cc1 | 12.1 | -0.27
COc1ccc(Cl)cc1NC(=O)Cn1nc2c3cc(-c4ccc(C)cc4)nn3ccn2c1=O | 13.21 | 3.02
Cc1ccc(N(Cc2cccc(C)c2)S(=O)(=O)c2cccn3c(C)nnc23)cc1 | -2.01 | -15.69
COc1cccc(-n2ccn3c(SCc4cccc(F)c4)nnc3c2=O)c1 | 11.5 | -8.02
CCc1nnc2c(S(=O)(=O)N(Cc3cccc(C)c3)c3cccc(Cl)c3)cccn12 | 2.53 | -7.38
Cc1cccc(NC(=O)CSc2nnc3c4cc(-c5ccc(F)cc5)nn4ccn23)c1C | -11.28 | -13.99
Cc1cc(C)cc(NC(=O)Cn2nc3n(C)c(=O)c4c(c(-c5ccccc5)cn4C)n3c2=O)c1 | 7.23 | 1.88
O=C(Cn1nc2c(SC3CCCCC3)nccn2c1=O)NCc1ccc(F)cc1 | 3.45 | -3.55

SMILES | Inhibition [1] [%] | Inhibition [2] [%]
COc1cc(NC(=O)CSc2nnc3c(=O)n(-c4cccc(F)c4)ccn23)cc(OC)c1 | 10.57 | -3.07
CC(C)Cn1c(=O)c2sccc2n2c(=O)n(CC(=O)NC(C)(C)C)nc12 | -11.52 | -13.32
CCOc1ccc(-n2ccn3c(SCC(=O)Nc4cc(OC)cc(OC)c4)nnc3c2=O)cc1 | 7.49 | -3.15
COc1cccc(Sc2nc3ccccc3n3c(=O)n(CC(=O)Nc4cccc(C#N)c4)nc23)c1 | 2.4 | -6.13
CCC(Sc1nnc2c(=O)n(-c3cccc(OC)c3)ccn12)C(=O)Nc1cc(OC)ccc1OC (centres undefined) | -1.04 | -13.69
CCCCc1ccc(NC(=O)Cn2nc3c(Sc4ccccc4CC)nccn3c2=O)cc1 | -7.41 | -10.67
CC(C)c1ccc(N(Cc2cccc(Cl)c2)S(=O)(=O)c2cccn3cnnc23)cc1 | -3.13 | -8.14
COc1cccc(CNC(=O)CSc2nnc3c(=O)n(-c4cccc(OC)c4)ccn23)c1 | 1.1 | 0.96
Cc1c(Cl)cccc1-n1ccn2c(=O)n(Cc3ccc(F)cc3)nc2c1=O | 2.79 | -11.88
N#Cc1ccccc1NC(=O)Cn1nc2c(Oc3ccccc3)nccn2c1=O | 8.21 | 1.56
COc1ccc(NC(=O)CSc2nc3ccccc3n3cnnc23)cc1OC | 12.3 | 2.46
O=C(Cn1nc2c3cc(-c4ccc(F)cc4)nn3ccn2c1=O)Nc1ccc(Br)cc1 | -9.12 | -9.31
Cc1ccc(Oc2nccn3c(=O)n(CC(=O)Nc4ccccc4Br)nc23)cc1 | 10.09 | -0.96
COc1ccc(OC)c(NC(=O)Cn2nc3ccc(-c4ccc(C)cc4)nn3c2=O)c1 | -7.96 | -11.89
COc1ccc(NC(=O)Cn2c(=O)c3nnc(C)n3c3ccccc32)cc1Cl | 14.24 | 3.26
CCCCOc1ccc(-c2cc3c4nnc(SCC(=O)Nc5ccccc5F)n4ccn3n2)cc1 | -0.1 | -3.53
O=S(=O)(c1ccc2nncn2c1)N(Cc1cc(F)cc(F)c1)c1ccc(F)cc1 | 2.59 | -3.43
CCc1nnc2ccc(S(=O)(=O)N(Cc3cccc(OC)c3)c3cccc(F)c3)cn12 | -0.28 | -5.95
